Potency, outcome and activity change, positive = activation data for nine compounds are collected here from PubChem BioAssay (Tox21).

In experiment [1] the target is Luciferin 4-monooxygenase (Photinus pyralis) (UniProt P08659). The experiment is described as follows: qHTS assay to identify small molecule inhibitors of firefly luciferase (AID 1224835). Also: nearly all actives have a fitted effect of over 25% in size. Also: potency is read from the fitted curve at half-maximal effect. Put shortly: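 Biochemical qHTS: compounds run as interplate titrations against purified firefly enzyme, with D-luciferin and ATP each at its KM concentration. Light output recorded by CCD imaging.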
Chain of Luciferin 4-monooxygenase (Photinus pyralis) (P08659 whole entry, looked up): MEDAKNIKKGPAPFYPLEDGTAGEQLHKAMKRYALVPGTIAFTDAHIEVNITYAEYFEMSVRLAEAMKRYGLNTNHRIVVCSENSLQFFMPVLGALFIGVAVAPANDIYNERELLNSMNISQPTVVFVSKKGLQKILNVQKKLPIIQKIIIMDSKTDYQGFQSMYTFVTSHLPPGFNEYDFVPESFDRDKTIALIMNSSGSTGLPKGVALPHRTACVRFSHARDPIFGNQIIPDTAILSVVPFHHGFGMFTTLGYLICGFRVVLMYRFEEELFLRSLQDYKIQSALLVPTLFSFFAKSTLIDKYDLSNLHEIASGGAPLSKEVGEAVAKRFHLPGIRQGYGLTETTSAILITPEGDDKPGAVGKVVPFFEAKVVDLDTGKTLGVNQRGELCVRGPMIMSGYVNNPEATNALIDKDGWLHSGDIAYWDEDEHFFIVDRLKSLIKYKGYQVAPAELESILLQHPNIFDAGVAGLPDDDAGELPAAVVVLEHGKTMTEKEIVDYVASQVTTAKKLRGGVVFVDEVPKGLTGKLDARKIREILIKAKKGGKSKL
(In qHTS, concentration-response curves come from the screen itself.)

Experiment [2] is described as follows: qHTS assay to identify small molecule agonists of the constitutive androstane receptor (CAR) signaling pathway - cell viability counter screen (AID 1224836). Also: nearly all actives have a fitted effect of over 45% in size. The gist of the method: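 23 h treatment, 37 C, 5% CO2. Cell line: HepG2 stably expressing hCAR with a CYP2B6-2.2kb construct. Co-treatment: PK11195, 0.75 uM final. Read-out: CellTiter-Fluor fluorescence intensity.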

A short description of experiment [3]: qHTS assay to identify small molecule antagonists of the constitutive androstane receptor (CAR) signaling pathway - cell viability counter screen (AID 1224837). Also: nearly all actives have a fitted effect of over 45% in size. Put shortly: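 HepG2 cells stably expressing hCAR and a CYP2B6-2.2kb reporter were plated and pre-incubated 4 hr at 37 C/5% CO2, then given compounds at 15 concentrations plus 50 nM CITCO (final). After 23 hr, viability was read by CellTiter-Fluor fluorescence.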

The target in experiment [4] is Nuclear receptor subfamily 1 group I member 3 (Homo sapiens) (UniProt Q14994). The experiment is described as follows: qHTS assay to identify small molecule antagonists of the constitutive androstane receptor (CAR) signaling pathway (AID 1224838). Also: nearly all actives have a fitted effect of over 40% in size. Put shortly: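 HepG2 cells stably co-transfected with hCAR and a CYP2B6-2.2kb luciferase reporter were seeded 4 h before compound addition at 15 concentrations. Cells were stimulated with 50 nM CITCO (final) for 24 h at 37 C; luciferase luminescence was then read.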
Chain of Nuclear receptor subfamily 1 group I member 3 (Homo sapiens) (Q14994 whole entry, looked up): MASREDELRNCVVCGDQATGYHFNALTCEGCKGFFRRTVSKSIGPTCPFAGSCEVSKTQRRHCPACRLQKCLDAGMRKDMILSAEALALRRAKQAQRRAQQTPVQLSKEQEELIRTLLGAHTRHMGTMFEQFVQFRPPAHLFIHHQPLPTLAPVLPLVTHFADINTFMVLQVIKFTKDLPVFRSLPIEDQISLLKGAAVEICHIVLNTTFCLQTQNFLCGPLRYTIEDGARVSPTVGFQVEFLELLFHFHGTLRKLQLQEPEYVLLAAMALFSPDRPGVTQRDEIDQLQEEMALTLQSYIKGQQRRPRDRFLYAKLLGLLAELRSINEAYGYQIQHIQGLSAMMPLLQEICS

Experiment [5] has the same target. Put plainly: qHTS assay to identify small molecule agonists of the constitutive androstane receptor (CAR) signaling pathway (AID 1224839). Also: nearly all actives have a fitted effect of over 15% in size. Put shortly: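 Compounds tested at 15 concentrations on HepG2 cells stably harbouring hCAR and CYP2B6-2.2kb reporter constructs, co-treated with PK11195 (0.75 uM final), 24 h at 37 C; luminescent reporter signal quantified.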

Experiment [6] is described as follows: qHTS assay to identify small molecule antagonists of the estrogen related receptor signaling pathway with the pleiotropic PPARgamma coactivator (PGC) from Tox21 10K library - cell viability counter screen (AID 1224840; active = well fitted cell-killing curve with a large enough effect in the repeat runs, not every such curve was filed as active; also: nearly all actives have a fitted effect of over 40% in size). The gist of the method: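 PGC/ERR cells were seeded at 2,000 cells/well and left 6 hours at 37 C/5% CO2 before pin-tool addition of compounds in DMSO. After 17.5 hours at 37 C, CellTiter-Fluor was added and fluorescence read 30 minutes later.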

Experiment [7] deals with Thyrotropin receptor (Homo sapiens) (UniProt P16473). Put plainly: qHTS assay to identify small molecule agonists of the thyroid stimulating hormone receptor (TSHR) signaling pathway (AID 1224843; calls by dose curve; also: nearly all actives have a fitted effect of over 45% in size). The gist of the method:
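TSHR-HEK293 cells in agonist mode, 30 min room-temperature step, then cAMP measured by competitive HTRF (cAMP-d2 with anti-cAMP cryptate) after 1 h at room temperature. Tested at 15 concentrations in triplicate.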

Experiment [8] in a line: qHTS assay to identify small molecule agonists of the hypoxia (HIF-1) signaling pathway - cell viability counter screen (AID 1224844; calls by dose curve; also: nearly all actives have a fitted effect of over 50% in size). Put shortly: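 HRE-bla ME-180 cells in medium with 0.5% dialyzed FBS were preincubated 5 hrs at 37C, exposed to compounds for 17 hrs, then viability was read as CellTiter-Glo luminescence after 30 min at room temperature, in the reporter wells.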

Experiment [9] is described as follows: qHTS assay to identify small molecule agonists of H2AX (AID 1224845; active = well fitted activation curve with a large enough effect in the signal ratio in the repeat runs, not every such curve was filed as active; the % refers to the signal ratio). Put shortly: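 Wild-type CHO-K1 cells, plated overnight, exposed 3hr at 37C to 15 concentrations (0.76% DMSO final). Lysed, then HTRF anti-pH2AX (S139) cryptate and anti-H2AX-d2 antibodies, 24 hr room temperature; 665/620 nm emission read.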
Experiment [10] in a line: qHTS assay to identify small molecule agonists of the hypoxia (HIF-1) signaling pathway (AID 1224846; active = well fitted activation curve with a large enough effect in the signal ratio in the repeat runs, not every such curve was filed as active; the % refers to the signal ratio). Put shortly: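 HRE-bla ME-180 cells (beta-lactamase reporter under hypoxia response element) were plated at 2,000 cells/well in medium with 0.5% dialyzed FBS, rested 5 hrs, then given compounds in DMSO for 17 hrs at 37C, 5% CO2. Reporter induction was read with CCF4-AM FRET substrate.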

Experiment [11] is described as follows: qHTS assay to identify small molecule agonists of H2AX - cell viability counter screen (AID 1224847; calls by dose curve; also: top concentration of the series differs between compounds; nearly all actives have a fitted effect of over 30% in size). Put shortly: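 Compounds tested at 15 concentrations were incubated 3 hr at 37C with wild-type CHO-K1 cells; cellular ATP-based luminescence (CellTiter-Glo) indicated viability.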
Experiment [12] can be described thus: qHTS RealTime-Glo MT Cell Viability Assay in HepG2 cells - 24 hour (AID 1224867). Also: nearly all actives have a fitted effect of over 50% in size. The gist of the method: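 Tox21 10K library screened in qHTS format on HepG2 cells carrying RealTime-Glo reagents. Compounds were added after a 5 h preincubation, and the luminescent signal from continuous culture was measured repeatedly during 40 h treatment.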
Experiment [13] can be described thus: qHTS RealTime-Glo MT Cell Viability Assay in HEK293 cells - 32 hour (AID 1224868). Also: top concentration of the series differs between compounds; nearly all actives have a fitted effect of over 50% in size. Put shortly: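 Luminescence generated by NanoLuc from substrate produced by living HEK293 cells served as the viability signal. Each value reflects the reading at its stated time point during continuous 40 h compound exposure at 37 C.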
Experiment [14] can be described thus: A CellTox Green Cytotoxicity Assay to monitor cytotoxicity in HEK293 cells - 0 hour (AID 1224869). Also: nearly all actives have a fitted effect of over 50% in size. Put shortly:
(§1)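 HEK293 cells premixed with CellTox Green dye were seeded at 600 cells/well and left 5 h at 37 C/5% CO2 before pin transfer of 23 nL compound in DMSO. Fluorescence from dye bound to dead-cell DNA was read during 40 h treatment.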

Experiment [15] can be described thus: A CellTox Green Cytotoxicity Assay to monitor cytotoxicity in HEK293 cells - 40 hour (AID 1224871). Also: nearly all actives have a fitted effect of over 45% in size. The gist of the method: as §1
Experiment [16] in a line: qHTS RealTime-Glo MT Cell Viability Assay in HepG2 cells - 40 hour (AID 1224870). Also: nearly all actives have a fitted effect of over 50% in size. Put shortly:
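HepG2 cells (600/well) mixed with RealTime-Glo MT reagent, settled 5 h at 37 C/5% CO2 before compound addition. Nonlytic NanoLuc luminescence from viable-cell prosubstrate reduction read repeatedly during 40 h treatment at 37 C.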

A short description of experiment [17]: qHTS assay to identify small molecule antagonists of the estrogen related receptor signaling pathway with the pleiotropic PPARgamma coactivator (PGC) from Tox21 10K library (AID 1224841; call rule not given here). Put shortly: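 PGC/ERR reporter cells were seeded at 2,000 cells/well and held 6 hours at 37 C/5% CO2 before pin-tool addition of compounds in DMSO. After 18 hours at 37 C, One-Glo was added and luminescence read after 30 minutes at room temperature.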

The nature of experiment [18]: qHTS assay to identify small molecule agonists of the estrogen related receptor signaling pathway with the pleiotropic PPARgamma coactivator (PGC) from Tox21 10K library (AID 1224842). Also: nearly all actives have a fitted effect of over 15% in size. The gist of the method: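 PGC/ERR reporter cell line, 2,000 cells per well, incubated 6 h at 37 C before 23 nL compound in DMSO was added. After 18 h at 37 C, One-Glo luminescence read following 30 min at room temperature.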

Experiment [19] in a line: qHTS assay to identify small molecule antagonists of the estrogen related receptor (ERR) signaling pathway from Tox21 library (AID 1224848). Also: nearly all actives have a fitted effect of over 50% in size. Put shortly: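 ERR reporter cell line (from NTP) seeded 2,000 cells/well, rested 6 h at 37 C/5% CO2, then pin-dosed with compounds in DMSO. After 18 h at 37 C, ONE-Glo added; luminescence read after 30 min at room temperature.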
The nature of experiment [20]: qHTS assay to identify small molecule agonists of the estrogen related receptor (ERR) signaling pathway from Tox21 library (AID 1224849; calls by dose curve; also: nearly all actives have a fitted effect of over 15% in size). Particulars: ERR reporter cell line, ONE-Glo luciferase, 18 h; at 92.4 µM (top of the series) unless noted. Put shortly: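 ERR reporter cell line (NTP) seeded, rested 6 h at 37 C/5% CO2, then pinned with Tox21 compounds in DMSO. After 18 h at 37 C, ONE-Glo luciferase luminescence was read following 30 min at room temperature.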

Molecules are shown by their SMILES. A number with no mark means an inactive call. Records with an inconclusive call do not appear. Activity calls are given as the source filed them. Unless noted, calls follow the shape of the dose curve; as a rule, active = well fitted curve in the direction sought with a large enough effect in the repeat runs; inconclusive = weak or mixed curves; inactive = no such curve, though single readings can be large; an effect the other way counts as inactive or inconclusive.
% is scaled to controls: 0 for no effect and ±100 for the full control effect.

Chain of Thyrotropin receptor (Homo sapiens) (P16473 whole entry, looked up): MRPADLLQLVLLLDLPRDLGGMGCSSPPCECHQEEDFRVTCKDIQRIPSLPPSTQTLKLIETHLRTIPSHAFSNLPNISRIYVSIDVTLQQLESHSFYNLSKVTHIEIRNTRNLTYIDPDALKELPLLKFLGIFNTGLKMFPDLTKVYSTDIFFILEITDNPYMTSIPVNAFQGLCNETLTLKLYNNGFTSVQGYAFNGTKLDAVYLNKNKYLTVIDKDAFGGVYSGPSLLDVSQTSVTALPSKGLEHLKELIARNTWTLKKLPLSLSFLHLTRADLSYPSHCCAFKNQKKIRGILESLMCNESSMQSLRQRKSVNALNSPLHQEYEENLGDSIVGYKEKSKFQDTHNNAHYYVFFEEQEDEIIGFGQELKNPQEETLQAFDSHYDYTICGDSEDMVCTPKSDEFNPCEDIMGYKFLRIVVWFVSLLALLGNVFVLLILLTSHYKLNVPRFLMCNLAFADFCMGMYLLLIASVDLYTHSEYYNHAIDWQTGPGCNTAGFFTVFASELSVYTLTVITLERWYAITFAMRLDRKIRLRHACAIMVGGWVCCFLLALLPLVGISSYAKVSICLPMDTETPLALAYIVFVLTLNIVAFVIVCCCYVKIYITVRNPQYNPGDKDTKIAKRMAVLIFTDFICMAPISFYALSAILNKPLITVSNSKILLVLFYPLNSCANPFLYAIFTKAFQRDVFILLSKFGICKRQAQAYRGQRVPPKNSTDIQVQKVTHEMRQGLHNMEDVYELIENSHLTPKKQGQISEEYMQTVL

As to `Cc1cccc(OCC(O)CNC(C)(C)C)c1C` (stereo unspecified), the Potency result in experiment [1], in experiment [2], in [3], in experiment [5], in [7] and in experiment [11] was “inactive” throughout. The Potency entry in experiment [13] and in experiment [15] was “inactive” in each case. Moreover, the compound was called inactive in experiment [4], in [6], in experiment [8], in experiment [9], in experiment [10] and in [12]. Also, the compound was classed as inactive in experiment [14].

`O=S(=O)(O)c1cc(O)c2ccc(Nc3ccccc3)cc2c1`: the Potency in experiment [1] was 17.8 µM (active). Further, the Potency entry in [2], in experiment [3], in [5], in experiment [11], in [13] and in experiment [15] was “inactive” throughout. For the same compound, the outcome in [4], in experiment [6], in experiment [8], in [10], in experiment [12] and in [16] was inactive.

In the case of `CCCCCCCCCC(C)=O`, the Potency result in [1], in [2], in experiment [3], in experiment [5], in experiment [7] and in [11] was “inactive” in each case. Also, the Potency result in [13] and in experiment [15] was “inactive” in each case. In addition, the result in experiment [4], in experiment [6], in experiment [8], in [9], in experiment [10] and in [12] was inactive.

On to `O=C(OCC(COC(=O)c1cccnc1)(COC(=O)c1cccnc1)COC(=O)c1cccnc1)c1cccnc1`, for which the Potency result in [1], in [2], in experiment [3], in experiment [5], in experiment [7] and in [11] was “inactive” in each case. The Potency entry in [13] and in experiment [15] was “inactive” throughout. Also, the compound was called inactive in experiment [4], in experiment [6], in experiment [8], in experiment [9], in experiment [10] and in experiment [12]. Also, the result in experiment [14] and in experiment [16] was inactive.

Turning to `COc1cc2c(cc1OC)[C@@H]1CC(=O)[C@@H](CC(C)C)CN1CC2`, the Potency result in [1], in [2], in experiment [3], in experiment [5], in [7] and in [11] was “inactive” in each case. Moreover, the Potency entry in [13] and in experiment [15] was “inactive” each time. Moreover, the outcome in experiment [4], in experiment [6], in experiment [8], in experiment [9], in [10] and in experiment [12] was inactive. Moreover, the call in experiment [14] and in experiment [16] was inactive.

Regarding `CC(COC(C)(C)C)OCCCO` (stereo unspecified), the Potency result in experiment [1], in experiment [2], in experiment [3], in experiment [17], in experiment [7] and in [19] was “inactive” throughout. For the same compound, the Potency entry in experiment [15] was “inactive”. Moreover, the call in [4], in [6], in [18], in [8], in experiment [9] and in experiment [10] was inactive. The call in experiment [12], in experiment [14] and in [16] was inactive. Also, in [20], the activity change, positive = activation was 3.31%.

On to `CCOC(=O)CC(=O)c1ccccc1`, for which the Potency entry in experiment [1], in experiment [2], in experiment [3], in [5], in [7] and in [11] was “inactive” each time. Further, the Potency result in experiment [13] and in experiment [15] was “inactive” each time. In addition, the outcome in experiment [4], in experiment [6], in experiment [8], in [9], in experiment [10] and in experiment [12] was inactive. The outcome in [14] and in experiment [16] was inactive.

Regarding `C=CC(OCC)OCC`, the Potency entry in [1], in experiment [2], in [3], in experiment [5], in [11] and in experiment [13] was “inactive” throughout. For the same compound, in experiment [15], the Potency entry was “inactive”. The call in [4], in experiment [6], in [8], in experiment [9], in experiment [10] and in experiment [14] was inactive. For the same compound, in experiment [16], the compound was classed as inactive.

For `NNc1nnc(NN)c2ccccc12`, the Potency in experiment [1] was 17.4 µM (active). Moreover, the Potency result in experiment [2], in experiment [3], in [5], in experiment [7], in experiment [13] and in [15] was “inactive” in each case. The call in [4], in experiment [6], in experiment [8], in [9], in [10] and in experiment [12] was inactive. Besides, the outcome in experiment [14] and in [16] was inactive.
